From PubChem BioAssay
Nrf2 block: inhibitors of Nrf2 signaling; A549 ARE-Fluc reporter, luciferase luminescence, 18-24 h; Potency, µM (highest dose often 46 µM), without a hit: at the top dose activity change, negative = inhibition, usual class: inhibitors; 360,000 compounds, 2.1% hits; AID 504444; note: potency is the fitted concentration of half-maximal effect; nearly all actives have a fitted effect of over 60% in size
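Quantitative HTS in A549 cells stably bearing an antioxidant response element-firefly luciferase construct. Inhibition of Nrf2-driven transcription was scored by luminescence after 18-24 h of compound exposure at 37 °C.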
PI4K2A inh: PI4K2A (human) kinase inhibition. Q9BTU6. purified PI4K2A, ADP-Glo luminescence, 1 h; stronger effect = lower value. activity change, negative = inhibition, % at 76.9 µM. 420,000 compounds, 0.13% hits. AID 1346378; in the data active = activity change below about -50%; inconclusive = mostly about -30% to -49%;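 note: -100% = wells without enzyme as full effect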
Target sequence (Q9BTU6 whole entry, looked up): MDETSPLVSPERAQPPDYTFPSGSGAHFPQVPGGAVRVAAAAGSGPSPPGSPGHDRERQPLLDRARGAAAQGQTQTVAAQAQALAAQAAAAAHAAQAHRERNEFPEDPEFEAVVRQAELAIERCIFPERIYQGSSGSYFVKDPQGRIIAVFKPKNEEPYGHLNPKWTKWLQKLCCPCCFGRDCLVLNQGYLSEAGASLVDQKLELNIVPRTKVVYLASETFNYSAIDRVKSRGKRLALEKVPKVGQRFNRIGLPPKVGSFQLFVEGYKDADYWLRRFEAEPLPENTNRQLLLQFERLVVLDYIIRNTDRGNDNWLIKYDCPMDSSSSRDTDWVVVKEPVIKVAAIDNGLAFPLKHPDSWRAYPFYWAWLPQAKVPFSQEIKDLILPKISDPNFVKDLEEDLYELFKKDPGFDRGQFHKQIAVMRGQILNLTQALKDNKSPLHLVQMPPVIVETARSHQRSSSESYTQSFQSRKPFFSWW
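ADP-Glo luminescence measured ADP generated by PI4K2A enzyme (4 ug/mL before mixing) with 1.2 mM PI substrate (pre-mix) and 300 microM ATP (pre-mix). Tris pH7.5 buffer with MgCl2, Triton X-100; 1 h reaction at ambient temperature.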
KB-3-1 tox: KB-3-1 parental cell cytotoxicity; KB-3-1 viability, CellTiter-Glo ATP luminescence, 72 h; Potency, µM (titrated, usually from 46.1 µM), most hits filed as cytotoxic; 400,000 compounds, 1.4% hits; AID 1347075; note: potency is the fitted concentration of half-maximal effect; nearly all actives have a fitted effect of over 60% in size
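Cytotoxicity measured as CellTiter-Glo luminescence after 72 h at 37 C. Compound titrations were pinned onto drug-naive KB-3-1 parental adenocarcinoma cells grown in DMEM with 10% FBS, and normalized data fitted to concentration-response curves.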
Giardia kill: kills Giardia lamblia; activity change, % at 7.66 µM, hits read low; 340,000 compounds, 0.15% hits; Giardia lamblia trophozoite viability; in the data active = activity change below about -80%; inconclusive = between about -30% and that limit;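 note: parasites exposed to compound for two days anaerobically before the ATP read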
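Giardia lamblia trophozoites (100 cells/well) were incubated with compounds for 48 h at 37 deg C under anaerobic conditions. Viability was read as ATP content by one-step luminescence after 15-30 min at room temperature.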
KB-V1 cytotox: KB-V1 MDR subline cytotoxicity; KB-V1 MDR cells viability, CellTiter-Glo, 72 h; Potency, µM (highest dose often 46.1 µM), usual class: cytotoxic; 400,000 compounds, 3.4% hits; AID 1347076; note: potency is the fitted concentration of half-maximal effect; nearly all actives have a fitted effect of over 60% in size
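Cytotoxicity via CellTiter-Glo luminescence after 72 h compound exposure at 37 degrees C. Cells: drug-selected KB-V1 line, DMEM phenol-red free plus 10% FBS. Compounds tested at multiple concentrations; normalized data fitted to concentration-effect curves.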
A549 viability: counter-screen for Nrf2 inhibitors: cytotoxicity in A549 cells; A549 ARE-Fluc cells, CellTiter-Fluor viability, 18-24 h; Potency, µM (series often up to 46 µM), inactives show top-dose activity change, negative = cytotoxicity, actives largely listed as inhibitors; 390,000 compounds, 0.16% hits; note: potency is the fitted concentration of half-maximal effect
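A549 ARE_Fluc cells in 5% FBS OPTI-MEM were exposed to compounds in concentration-response for 18-24 h at 37 deg C. Viability was read by CellTiter-Fluor fluorescence (Ex 405/Em 525) after 30 min, before the luciferase read.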
The depositor's hits bear a star; i = inactive; ? = inconclusive; / = no result shown. A selection: hits, their analogues and other compounds. The true share with any hit is near 5.7%. Unless noted, calls come from the whole dose curve; as a rule, active = well fitted curve in the direction sought with a large enough effect; inconclusive = small, poorly fitted or top-dose-only effect, or another doubt; inactive = no such curve, though single readings can be large; an effect the other way counts as inactive or inconclusive. Unless noted, % is set by controls: 0 for no effect and ±100 for the full control effect.

SMILES	Nrf2 block	PI4K2A inh	KB-3-1 tox	Giardia kill	KB-V1 cytotox	A549 viability
O=C(NCCSc1c[nH]c2ccccc12)c1ccc(Br)o1	-12%	0	i	-26	?	-9%
CC(C)NS(=O)(=O)c1ccc(OCC(=O)Nc2ccc(F)cc2F)cc1	-27%	-2	i	-26	16µM*	2%
Cc1ccc2nc(/N=C(\N)NC(=O)NC3CCCCC3)nc(C)c2c1	8.2µM*	-1	?	7	?	23µM*
Cc1ccc(-c2c(C(=O)O)c(C(=O)O)c3n2CCC3)cc1	-2%	-2	i	-11	?	2%
CCN(C(=O)[C@@H](C1CC1)[C@@H](O)c1ccc(Cl)cc1)c1ccccc1	/	-2	/	/	/	/
c1ccc2oc(-c3nn4c(Cn5cnc6ccccc65)nnc4s3)cc2c1	9%	0	i	55	i	3%
CN(C)c1cccc(-c2ccnc(N3CCC(C(N)=O)CC3)n2)c1	/	4	/	/	/	/
CC(=O)c1cc(-c2cc3ccccc3o2)c(=O)n2c1CCC2	/	-4	/	/	/	/
CC(C)c1ccccc1-n1c(SCc2cc(=O)oc3ccc4ccccc4c23)nnc1-c1cccnc1	?	-5	?	-5	21µM*	-15%
COc1ccc(OC)c2sc(N(CCCN(C)C)C(=O)CCS(=O)(=O)c3ccccc3)nc12	2%	2	16µM*	14	?	2%
O=S(=O)(c1ccc(-c2csc(-c3cccnc3)n2)cc1)N1CCCCC1	21µM*	-1	i	7	?	-15%
COc1ccc(C(=O)n2nc(-c3ccco3)nc2NCc2cccs2)cc1OC	4%	14	i	/	i	5%
COc1ccc(NC(=O)c2ccc(-c3ccccc3)cc2)cc1S(=O)(=O)N1CCOCC1	?	-2	i	7	?	-6%
O=C(NN=Cc1ccc(Cl)cc1Cl)C1CC1	?	6	i	22	15µM*	-6%
Cc1nn(Cc2cccc(C(=O)N3N=C(C(F)F)CC3(O)C(F)F)c2)c(C)c1[N+](=O)[O-] (centres undefined)	?	2	i	-2	8.2µM*	-6%
CCCCn1c(SCC(=O)Nc2cc(C)on2)nc2c1c(=O)n(C)c(=O)n2C	16%	2	i	10	15µM*	-8%
COc1ccc(NC(=O)OCCN2CCCC23CCC(c2ccccc2)CC3)cc1 (centres undefined)	/	-2	/	/	/	/
COc1cccc(Cl)c1NC(=O)N1CCN(c2ccnc3cc(Cl)ccc23)CC1	23µM*	1	i	-9	?	-25%
CCc1ccc(-n2nc3cc(C)c(NC(=O)c4cc(Cl)ccc4OC)cc3n2)cc1	23%	-6	i	/	i	-4%
CCCCCn1nnnc1C1(C)Cn2nccc2C(=O)N1Cc1ccco1 (centres undefined)	/	-3	/	/	/	/
CCN(CC)S(=O)(=O)c1cccc(C(=O)NCC2CCCO2)c1 (centres undefined)	11%	-1	i	7	i	5%
Cc1c(CCNC(=O)C(C)(C)C)sc2nc(-c3ccc(F)cc3)nn12	/	-2	/	/	/	-14%
CCc1c(-c2ccc(Cl)cc2)ncn1Cc1cccc(-c2ccccc2)c1	/	-4	?	/	?	/
CC1(C(=O)N2CC3(CC(c4cccc(NC(=O)COc5ccc(Cl)cc5)c4)=NO3)C[C@@H]2C(N)=O)CC1 (some centres undefined)	-16%	-2	i	-20	i	-6%
Nc1cccc(/C=C2\C=Cc3ccccc32)c1	/	/	i	/	i	/
SMILES	Nrf2 block	PI4K2A inh	KB-3-1 tox	Giardia kill	KB-V1 cytotox	A549 viability
O=C(Nc1ccccc1)N1CCC(c2nc(-c3ccc(S(=O)(=O)N4CCOCC4)cc3)no2)CC1	/	1	4.6µM*	-12	4.1µM*	-4%
Clc1cccc(Cl)c1Cn1cnc2c(NCc3ccco3)ncnc21	/	2	?	-23	3.5µM*	0%
O=C(c1ccccc1-c1nc(-c2ccccc2)no1)N1CCOCC1	15%	3	i	6	12µM*	-9%
Cc1c(C(=O)N2CCOCC2)[nH]c2c1C(=O)CC(c1ccccc1Cl)C2 (centres undefined)	-12%	0	18µM*	5	?	?
COc1ccccc1N1CCN(C(c2cccs2)C(C)NC(=O)c2cccs2)CC1 (centres undefined)	-8%	-7	i	7	4.1µM*	0%
O=C(Cc1ccc(OCCC2CCCCC2)cc1)NO	/	/	i	/	i	/
COc1cc(OC)cc(C(=O)N[C@H](C(=O)OCC(=O)Nc2ccc(C)cc2C)C(C)C)c1	2%	0	?	12	i	0%
COC(=O)c1ccc(-c2nc3ccccc3[nH]2)cc1	?	-23	?	?	18µM*	-2%
CCCCOP(=O)(OCCCC)C(Nc1ccccc1)c1ccc2c(c1)OCO2 (centres undefined)	-20%	-4	?	-9	7.3µM*	-3%
CCn1cc(C(=O)NCc2ccc(Cl)cc2)c(=O)c2cc(S(=O)(=O)N(C)C)ccc21	-14%	2	i	-5	15µM*	1%
COC(=O)C[C@H]1CC[C@H]2[C@H](COc3ccc(NS(=O)(=O)c4cccc(F)c4)cc3C(=O)N2C)O1	/	-2	/	/	/	/
Cc1cccc(-n2ncc3c(N4CCCc5ccccc54)ncnc32)c1	/	-1	?	18	8.2µM*	-1%
ClC(Cl)c1nnc(-c2ccccc2)c(-c2c[nH]c3ccccc23)n1	10µM*	4	i	-19	?	?
CCC(=O)N(c1nnc(SCC(=O)c2ccc[nH]2)s1)C1CC1	7%	-5	i	18	12µM*	-4%
CN(C)N=Nc1ccc(/C=C2\C=Cc3ccccc32)cc1	/	/	i	/	?	/
Cc1ccc(CSCCNC(=O)c2ccc(Cl)c(S(=O)(=O)N3CCOCC3)c2)cc1	?	-4	21µM*	-8	3.7µM*	1%
C=Cc1ncc(OC)c2c1[nH]c1ccccc12	?	3	5.8µM*	22	i	3%
O=C(NCCOCCn1c(=O)oc2ccccc21)Nc1ccc(Cl)cc1	-41%	-1	i	/	i	-3%
CCCCNC(=S)N(C)/N=C/c1ccc(OCc2ccc(C(=O)OC)cc2)c(OC)c1	?	9	i	-6	13µM*	-11%
c1cc2c(cc1C1=NNC(=NC3CC3)SC1)OCCO2	2.3µM*	?	?	?	8.2µM*	3%
